This is part of a sample that, as a whole, favours compounds with a hit. Of some 79,000 tested, about 15% had one in any assay. Cut-off read from the data, not from the text of the source: active = growth inhibition above about 70%; inactive = the rest.
Legend:
[1] = NCI Yeast Anticancer Drug Screen. Data for the rad50 strain (AID 155);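 note: 0% = growth of vehicle-only cultures of the same strain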; conditions: S. cerevisiae rad50 strain growth inhibition; at 50.0 µM; active compounds read high
In short: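 Vehicle-treated cultures provide the reference for the growth inhibition reported for compound-exposed, repair-deficient yeast.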

[2] = NCI Yeast Anticancer Drug Screen. Data for the mec2-1 strain (AID 157); conditions: S. cerevisiae mec2-1 strain, at 50.0 µM, active compounds read high
In short: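 Yeast mec2-1 mutant treated with compound. Readout: growth inhibition vs vehicle controls.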

[3] = NCI Yeast Anticancer Drug Screen. Data for the sgs1 mgt1 strain (AID 161);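 note: 0% = growth of cultures given vehicle only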; conditions: S. cerevisiae sgs1 mgt1 strain, at 50.0 µM, active compounds read high
In short: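 Mutant yeast exposed to compound; growth scored against vehicle-only wells.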

[4] = NCI Yeast Anticancer Drug Screen. Data for the cln2 rad14 strain (AID 165);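 note: 0% = growth equal to vehicle treated cultures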; conditions: S. cerevisiae cln2 rad14 strain, at 50.0 µM, active compounds read high
In short: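 cln2 rad14 yeast strain; compound exposure; growth inhibition read vs vehicle controls.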

[5] = NCI Yeast Anticancer Drug Screen. Data for the bub3 strain (AID 167); conditions: S. cerevisiae bub3 mutant strain, at 50.0 µM, active compounds read high
In short: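 Mutant yeast screening strain plus compound; vehicle-treated cultures serve as the 0% inhibition reference.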

[6] = NCI Yeast Anticancer Drug Screen. Data for the mlh1 rad18 strain (AID 175); conditions: S. cerevisiae mlh1 rad18 strain growth inhibition; at 50.0 µM; active compounds read high
In short: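 Yeast w/ defined DNA-repair lesions; compound exposure; growth vs vehicle controls → % inhibition.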

Measured: growth inhibition

CC(=O)c1cccc(N2COC(C)(C)c3nc4ccccc4n3C2)c1
inactive: [1] 5.9% | [2] -9.85% | [3] -20.1% | [4] 12.8% | [5] -19.9% | [6] -0.05%

Cc1ccc(S(=O)(=O)N/N=C(\C(=O)c2ccccc2)c2ccccc2)cc1
inactive: [1] 45% | [2] 18.2% | [3] 39.4% | [4] 28.1% | [5] 23.6% | [6] 36.6%

O=C(O)c1sccc1Cc1ccsc1
inactive: [1] -6.85% | [2] -10.8% | [3] -8.65% | [4] -27.6% | [5] -25.9% | [6] 5%

O=C(Cl)CN1C(=O)c2ccccc2C1=O
inactive: [1] -12.1% | [2] -24% | [3] -14.5% | [4] -14.3% | [5] -12.3% | [6] -0.25%

CN(C)C(=O)Nc1ccc(F)cc1
inactive: [1] -5.75% | [2] -25.6% | [3] 13.6% | [4] -20.6% | [5] -24.9% | [6] -16.6%

COc1ccc(C(C)(C)C#N)cc1
inactive: [1] -20.7% | [2] 13.6% | [3] -5.95% | [4] -12.8% | [5] -10.6% | [6] 31.6%

Brc1cccc(Br)n1
inactive: [1] -6.45% | [2] -6.15% | [3] -7.55% | [4] 7.4% | [5] 2.1% | [6] 4.05%

Clc1c(Cl)c(Cl)c(CSCc2c(Cl)c(Cl)c(Cl)c(Cl)c2Cl)c(Cl)c1Cl
inactive: [1] -16.2% | [2] -7% | [3] -12.2% | [4] -31.9% | [5] 2.1% | [6] -13.3%

Cc1cc(N(CCC#N)CCC#N)ccc1/C(N=Nc1ccc([N+](=O)[O-])cc1)=N\NC(=O)c1cc(Cl)ccc1O
inactive: [1] 18.9% | [2] 8.8% | [3] -5% | [4] 6.85% | [5] -26.4% | [6] 9.1%

O=Ic1ccccc1
inactive: [1] 16.6% | [2] 0.2% | [3] 1.5% | [4] 10.9% | [5] -0.3% | [6] -8.8%

O=C1OC2(c3ccc(O)cc3Oc3cc(O)ccc32)C2C3CCC(O3)C12 (stereo unspecified)
inactive: [1] 52.2% | [2] 38.2% | [3] 42.2% | [4] 27% | [5] 37.2% | [6] 40.4%

O=C(c1ccccc1)N1CCOCC1
inactive: [1] 9.75% | [2] -2.5% | [3] -3.25% | [4] 12.3% | [5] -0.75% | [6] 13.2%

CCn1c(=O)c2c3ccc(O)cc3[nH]c2c2ccc(O)cc21
inactive: [1] -63.7% | [2] -74.6% | [3] -4.8% | [4] -14.6% | [5] -23.8% | [6] -43.5%

CC(CO)(CO)Nc1ncnc2ccccc12
inactive: [1] -4.5% | [2] -12% | [3] -30.9% | [4] -26.4% | [5] -36.9% | [6] 9.7%

Cc1ccc(-n2cc(-c3ccc(Cl)cc3)c3c(NNC(=S)NCc4ccccc4)ncnc32)cc1
inactive: [1] 30.9% | [2] 35% | [3] 52.5% | [4] 32.4% | [5] 40.7% | [6] 11.1%

CON(C)c1nc(N(C)OC)nc(N(C)OC)n1
inactive: [1] -8.05% | [2] -48.2% | [3] -28.8% | [4] 7.85% | [5] -22.9% | [6] -12.5%

CC(Nc1ncccn1)Nc1ncccn1
inactive: [1] -6.4% | [2] 1.8% | [3] 7.75% | [4] -29.9% | [5] -1.95% | [6] -1.75%

O=C(Nc1cc(Cl)c(I)cc1Cl)C(F)(F)F
inactive: [1] 55.4% | [2] 10.8% | [3] 29.7% | [4] -8.35% | [5] 7.05% | [6] 18.8%

Cc1cc(Br)ncc1[N+](=O)[O-]
inactive: [1] -12.8% | [2] 3.3% | [3] -1.25% | [4] -6% | [5] -3.7% | [6] -7.6%

C/C(=C/C(C)O)c1ccccc1 (stereo unspecified)
inactive: [1] -13.6% | [2] -3.85% | [3] -15.2% | [4] 4.9% | [5] -6.1% | [6] -6.9%

COc1ccc(-c2cc(=O)c3ccc(O)cc3o2)c(OC)c1OC
inactive: [1] -4.7% | [2] -10.4% | [3] -8.35% | [4] 6.65% | [5] -2.65% | [6] -1.75%

O=C(Nc1cccc(O)c1)c1ccccc1Cl
inactive: [1] 9.3% | [2] -6% | [3] -15.4% | [4] -86.3% | [5] -11.9% | [6] -30.1%

Cc1cc(Cl)c(Cl)cc1NC(=O)c1ccccc1Cl
inactive: [1] 1.55% | [2] -11.3% | [3] 4% | [4] -9.25% | [5] 8.9% | [6] -5.25%

C[C@]12CC[C@@H]3c4ccc(O)cc4CC[C@H]3[C@@H]1CC[C@@H]2OP(=O)(O)O
inactive: [1] -0.15% | [2] -9.95% | [3] -37.1% | [4] -27.4% | [5] -6.45% | [6] -16.6%

NCCc1ccc(O)c(O)c1
inactive: [1] -4.4% | [2] -4.2% | [3] -1.55% | [4] 4.25% | [5] -1.45% | [6] 1.85%

S=c1nc[nH]c2c1ncn2C1OC(COCc2ccccc2)C(OCc2ccccc2)C1OCc1ccccc1 (stereo unspecified)
inactive: [1] 31.2% | [2] 15.1% | [3] 17.4% | [4] 14.7% | [5] 2.1% | [6] 5.9%

C1CCC2C(C1)CCCC2NC1=NCCO1 (stereo unspecified)
inactive: [1] 1.75% | [2] -23.7% | [3] 7.85% | [4] 12.8% | [5] -1.1% | [6] 12.3%

CCN(CC)c1nc2ccccc2o1
inactive: [1] -16.9% | [2] 16% | [3] 3.7% | [4] -36.8% | [5] -19.9% | [6] -9.2%

COC(=O)c1ccccc1NC(=NC1CCCCCC1)NS(=O)(=O)c1ccc(C)cc1
inactive: [1] 30.4% | [2] 11.2% | [3] -13.8% | [4] -8.15% | [5] 0.3% | [6] -31.3%

O=C1CS/C(=N/C(=O)Nc2ccc(Cl)cc2)N1
inactive: [1] -1.9% | [2] 32.5% | [3] 16.1% | [4] -9.55% | [5] -6.95% | [6] 14.5%

CCCCCCCOC(=O)c1ccccc1Cl
inactive: [1] 7.3% | [2] -10.1% | [3] 23.4% | [4] -6.7% | [5] 13.9% | [6] 2%

O=C(/C=C/c1ccc(Cl)cc1)c1ccc(Cl)s1
inactive: [1] -52% | [2] -48.8% | [3] -23.1% | [4] -16.2% | [5] -16.1% | [6] -24.9%

Cc1cccc(NC(=O)COc2ccc(Cl)cc2)c1C
inactive: [1] 12.4% | [2] 8.6% | [3] 5.1% | [4] -15.2% | [5] 13.1% | [6] -4.7%

CCCCNc1nc2c(=O)n(C)c(=O)n(C)c2s1
inactive: [1] -6.3% | [2] -0.6% | [3] -3.1% | [4] -17.4% | [5] -5.9% | [6] 9.75%

COC(=O)c1ccccc1N=Cc1ccc(N(CCC#N)S(=O)(=O)c2ccccc2)cc1
inactive: [1] -2.05% | [2] 13.3% | [3] -6.15% | [4] 18.2% | [5] 20.3% | [6] 15.9%

CC1=CC(=O)CC(C(C)C)C1 (stereo unspecified)
inactive: [1] 15.5% | [2] -7.5% | [3] 22.8% | [4] -5.95% | [5] 1.95% | [6] 5.2%

C[N+]12CCCCC1CC2 (stereo unspecified)
inactive: [1] 29.4% | [2] -5.25% | [3] -7.35% | [4] -39.5% | [5] -40.3% | [6] 9.85%

CC12CCC(NC(=O)C3CCCN3C(=O)OCc3ccccc3)CC1CCC1C2CCC2(C)C(NC(=O)C3CCCN3C(=O)OCc3ccccc3)CCC12 (stereo unspecified)
inactive: [1] -4.3% | [2] 4.15% | [3] -19.4% | [4] -46% | [5] -5.35% | [6] -3.2%

COC(=O)C(Cc1nc2ccc(Cl)cc2[nH]c1=O)/C(=N/O)C(=O)Nc1cccc(Cl)c1C (stereo unspecified)
inactive: [1] 22.6% | [2] 0.95% | [3] 0.85% | [4] -40.9% | [5] 0.3% | [6] -4.55%

CCN(CC)P1(=O)C=C(C)C2C1C1C=C(C)C2P1(=O)N(CC)CC (stereo unspecified)
inactive: [1] 3.5% | [2] -2.45% | [3] -5.25% | [4] -5.25% | [5] -34.8% | [6] -13.2%

CCN1c2ccccc2CC(CCN(C)Cc2ccccc2)(C(N)=O)c2ccccc21 (stereo unspecified)
inactive: [1] 26.1% | [2] -1.15% | [3] -7.7% | [4] 7.45% | [5] 5.3% | [6] -6.05%

— PubChem BioAssay (NCI)
